Assays:
Assay in all cases: DAPPL (digital affinity profiling via proximity ligation, sequencing); 10 mM Tris-HCl pH 7.5, 50 mM NaCl, 1 mM DTT, 4% glycerol, room temperature, 30 min; GST-TFs on glutathione beads, 16-mer random dsDNA library, 0.1% formaldehyde crosslink after washing; high values mean tight binding
FEV = molecular target: T1, FEV (Homo sapiens, UniProt Q99581 1-238); settings: protein: recombinant; tags: N-terminal GST; dsDNA, one strand shown
T1 sequence: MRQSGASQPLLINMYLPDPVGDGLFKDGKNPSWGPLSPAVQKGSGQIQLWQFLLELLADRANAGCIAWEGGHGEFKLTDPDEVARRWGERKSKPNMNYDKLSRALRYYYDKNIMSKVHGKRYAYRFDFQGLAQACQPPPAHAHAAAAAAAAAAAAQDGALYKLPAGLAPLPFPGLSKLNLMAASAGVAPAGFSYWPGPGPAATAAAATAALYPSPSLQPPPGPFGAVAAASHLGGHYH
Outline: (§1)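 Each value of binding signal is a hexamer's read frequency for a factor divided by the same hexamer's frequency in the tag-only sample. Barcoded, bead-captured GST fusions of human transcription factors made in yeast were pooled with that sample and incubated with 200 nmole of a random double-stranded 16-mer DNA library in Tris/NaCl/DTT/glycerol buffer at room temperature for 30 min. Washing, 0.1% formaldehyde crosslinking, proximity ligation, PCR and Illumina NextSeq500 sequencing followed.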

ETV5 = ETV5 (Homo sapiens, UniProt P41161 1-510); settings: protein: recombinant; tags: N-terminal GST; dsDNA, one strand shown
Outline: as §1

HSF1 = HSF1 (Homo sapiens, UniProt Q00613 1-529); settings: protein: recombinant; tags: N-terminal GST; chain copies: 3; dsDNA, one strand shown
Outline: as §1

SPIC = molecular target: T2, SPIC (Homo sapiens, UniProt Q8N5J4 1-248); settings: protein: recombinant; tags: N-terminal GST; dsDNA, one strand shown
T2 sequence: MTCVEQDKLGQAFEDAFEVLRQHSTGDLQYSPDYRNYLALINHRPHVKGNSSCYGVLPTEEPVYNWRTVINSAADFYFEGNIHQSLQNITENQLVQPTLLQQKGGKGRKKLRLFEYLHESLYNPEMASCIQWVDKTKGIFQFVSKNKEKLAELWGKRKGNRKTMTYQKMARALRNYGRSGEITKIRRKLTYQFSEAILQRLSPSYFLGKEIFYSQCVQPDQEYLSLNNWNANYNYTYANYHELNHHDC
Outline: as §1

ELF4 = ELF4 (Homo sapiens, UniProt Q99607 1-663); settings: protein: recombinant; tags: N-terminal GST; dsDNA, one strand shown
Outline: as §1

ELK4 = molecular target: T3, ELK4 (Homo sapiens, UniProt P28324-2 1-405); settings: protein: recombinant; tags: N-terminal GST; dsDNA, one strand shown
T3 sequence: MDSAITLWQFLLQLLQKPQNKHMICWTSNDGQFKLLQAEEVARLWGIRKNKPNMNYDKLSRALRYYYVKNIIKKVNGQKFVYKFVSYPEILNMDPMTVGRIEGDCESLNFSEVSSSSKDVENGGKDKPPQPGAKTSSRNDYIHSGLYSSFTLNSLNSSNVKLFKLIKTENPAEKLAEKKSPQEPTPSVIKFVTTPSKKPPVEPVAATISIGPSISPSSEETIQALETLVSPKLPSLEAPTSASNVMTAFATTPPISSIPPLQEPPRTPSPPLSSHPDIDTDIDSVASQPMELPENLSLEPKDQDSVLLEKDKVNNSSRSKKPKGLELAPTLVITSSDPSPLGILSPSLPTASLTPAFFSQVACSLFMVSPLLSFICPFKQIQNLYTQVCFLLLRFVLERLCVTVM
Outline: as §1

ETV2 = molecular target: T4, ETV2 (Homo sapiens, UniProt O00321 1-342); settings: protein: recombinant; tags: N-terminal GST; dsDNA, one strand shown
T4 sequence: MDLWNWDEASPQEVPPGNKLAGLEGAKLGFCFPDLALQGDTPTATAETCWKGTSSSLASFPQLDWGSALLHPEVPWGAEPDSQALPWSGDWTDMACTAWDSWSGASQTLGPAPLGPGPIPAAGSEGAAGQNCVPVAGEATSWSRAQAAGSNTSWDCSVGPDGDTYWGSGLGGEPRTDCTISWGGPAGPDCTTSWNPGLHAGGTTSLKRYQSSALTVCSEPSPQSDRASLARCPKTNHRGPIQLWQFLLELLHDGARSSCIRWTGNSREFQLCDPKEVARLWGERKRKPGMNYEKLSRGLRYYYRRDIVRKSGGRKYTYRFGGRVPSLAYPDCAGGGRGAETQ
Outline: as §1

ELF3 = molecular target: T5, ELF3 (Homo sapiens, UniProt P78545 1-371); settings: protein: recombinant; tags: N-terminal GST; dsDNA, one strand shown
T5 sequence: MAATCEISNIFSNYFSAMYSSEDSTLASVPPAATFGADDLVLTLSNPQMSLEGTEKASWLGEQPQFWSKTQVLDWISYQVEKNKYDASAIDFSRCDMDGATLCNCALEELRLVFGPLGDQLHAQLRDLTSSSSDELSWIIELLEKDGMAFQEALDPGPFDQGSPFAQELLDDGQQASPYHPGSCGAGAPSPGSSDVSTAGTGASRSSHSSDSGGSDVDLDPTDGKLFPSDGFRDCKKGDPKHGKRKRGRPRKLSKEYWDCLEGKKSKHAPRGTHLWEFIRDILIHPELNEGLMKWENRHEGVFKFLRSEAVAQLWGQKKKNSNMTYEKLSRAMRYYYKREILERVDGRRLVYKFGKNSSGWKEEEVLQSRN
Outline: as §1

CRX = CRX (Homo sapiens, UniProt O43186 1-299); settings: protein: recombinant; tags: N-terminal GST; dsDNA, one strand shown
Outline: as §1

ETV1 = ETV1 (Homo sapiens, UniProt P50549 1-477); settings: protein: recombinant; tags: N-terminal GST; dsDNA, one strand shown
Outline: as §1

ERF = molecular target: T6, ERF (Homo sapiens, UniProt P50548 1-548); settings: protein: recombinant; tags: N-terminal GST; dsDNA, one strand shown
T6 sequence: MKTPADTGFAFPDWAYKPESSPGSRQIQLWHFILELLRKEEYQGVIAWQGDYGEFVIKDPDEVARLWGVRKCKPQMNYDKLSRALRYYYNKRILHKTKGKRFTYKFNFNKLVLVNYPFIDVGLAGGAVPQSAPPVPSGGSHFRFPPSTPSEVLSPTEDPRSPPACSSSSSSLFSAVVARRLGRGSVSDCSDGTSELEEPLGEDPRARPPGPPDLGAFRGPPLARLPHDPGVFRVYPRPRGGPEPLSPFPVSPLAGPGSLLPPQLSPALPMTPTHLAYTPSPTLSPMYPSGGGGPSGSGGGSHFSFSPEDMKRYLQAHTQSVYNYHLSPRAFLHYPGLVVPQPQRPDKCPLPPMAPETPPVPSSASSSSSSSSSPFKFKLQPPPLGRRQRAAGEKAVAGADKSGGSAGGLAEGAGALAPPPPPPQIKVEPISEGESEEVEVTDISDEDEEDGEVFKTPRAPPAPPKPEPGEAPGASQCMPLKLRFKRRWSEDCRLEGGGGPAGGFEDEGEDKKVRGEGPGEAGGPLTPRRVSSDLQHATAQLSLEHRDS
Outline: as §1

ETV3L = molecular target: T7, ETV3L (Homo sapiens, UniProt Q6ZN32 1-361); settings: protein: recombinant; tags: N-terminal GST; dsDNA, one strand shown
T7 sequence: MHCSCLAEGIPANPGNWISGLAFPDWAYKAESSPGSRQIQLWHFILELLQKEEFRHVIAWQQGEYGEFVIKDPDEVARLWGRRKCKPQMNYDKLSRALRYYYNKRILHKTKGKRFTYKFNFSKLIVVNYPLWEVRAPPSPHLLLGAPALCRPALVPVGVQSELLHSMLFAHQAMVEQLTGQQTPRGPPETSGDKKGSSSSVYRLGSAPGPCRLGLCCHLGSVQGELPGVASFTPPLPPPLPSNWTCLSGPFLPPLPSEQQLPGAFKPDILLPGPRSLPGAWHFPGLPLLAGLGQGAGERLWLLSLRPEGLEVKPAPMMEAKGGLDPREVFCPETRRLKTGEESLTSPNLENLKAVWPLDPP
Outline: as §1

ETS2 = molecular target: T8, ETS2 (Homo sapiens, UniProt P15036 1-469); settings: protein: recombinant; tags: N-terminal GST; dsDNA, one strand shown
T8 sequence: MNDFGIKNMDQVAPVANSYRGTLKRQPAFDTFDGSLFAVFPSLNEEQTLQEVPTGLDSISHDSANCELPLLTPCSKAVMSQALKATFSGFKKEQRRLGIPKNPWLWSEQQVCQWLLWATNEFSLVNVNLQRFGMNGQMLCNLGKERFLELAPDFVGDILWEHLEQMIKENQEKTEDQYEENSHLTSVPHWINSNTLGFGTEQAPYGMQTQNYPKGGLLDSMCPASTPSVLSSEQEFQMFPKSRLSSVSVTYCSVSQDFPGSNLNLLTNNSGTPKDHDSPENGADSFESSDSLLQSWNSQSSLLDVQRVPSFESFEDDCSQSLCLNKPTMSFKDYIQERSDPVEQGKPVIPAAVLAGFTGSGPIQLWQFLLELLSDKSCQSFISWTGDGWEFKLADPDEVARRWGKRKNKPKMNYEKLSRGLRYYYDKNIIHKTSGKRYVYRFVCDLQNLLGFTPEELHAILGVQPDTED
Outline: as §1

SPDEF = molecular target: T9, SPDEF (Homo sapiens, UniProt O95238 1-335); settings: protein: recombinant; tags: N-terminal GST; dsDNA, one strand shown
T9 sequence: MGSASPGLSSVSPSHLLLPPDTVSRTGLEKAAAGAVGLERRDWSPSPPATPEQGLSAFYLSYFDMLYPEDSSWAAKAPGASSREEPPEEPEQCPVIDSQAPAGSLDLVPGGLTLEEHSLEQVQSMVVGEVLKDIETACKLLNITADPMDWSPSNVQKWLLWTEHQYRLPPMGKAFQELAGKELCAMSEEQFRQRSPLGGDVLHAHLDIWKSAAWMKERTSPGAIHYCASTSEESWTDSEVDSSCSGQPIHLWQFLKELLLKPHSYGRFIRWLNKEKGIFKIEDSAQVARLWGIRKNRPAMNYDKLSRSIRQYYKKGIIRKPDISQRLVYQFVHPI
Outline: as §1

ETV7 = molecular target: T10, ETV7 (Homo sapiens, UniProt Q9Y603 1-341); settings: protein: recombinant; tags: N-terminal GST; dsDNA, one strand shown
T10 sequence: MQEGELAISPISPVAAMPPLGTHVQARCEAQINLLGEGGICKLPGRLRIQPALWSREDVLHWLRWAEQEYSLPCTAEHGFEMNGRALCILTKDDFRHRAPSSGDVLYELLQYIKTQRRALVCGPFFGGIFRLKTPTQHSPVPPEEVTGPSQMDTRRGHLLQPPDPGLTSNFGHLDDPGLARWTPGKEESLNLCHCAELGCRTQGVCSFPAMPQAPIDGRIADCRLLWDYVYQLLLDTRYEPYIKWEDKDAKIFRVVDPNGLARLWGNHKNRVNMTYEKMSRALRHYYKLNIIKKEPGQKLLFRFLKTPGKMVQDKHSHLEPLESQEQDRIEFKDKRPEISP
Outline: as §1

ELF5 = molecular target: T11, ELF5 (Homo sapiens, UniProt Q9UKW6-2 1-255); settings: protein: recombinant; tags: N-terminal GST; dsDNA, one strand shown
T11 sequence: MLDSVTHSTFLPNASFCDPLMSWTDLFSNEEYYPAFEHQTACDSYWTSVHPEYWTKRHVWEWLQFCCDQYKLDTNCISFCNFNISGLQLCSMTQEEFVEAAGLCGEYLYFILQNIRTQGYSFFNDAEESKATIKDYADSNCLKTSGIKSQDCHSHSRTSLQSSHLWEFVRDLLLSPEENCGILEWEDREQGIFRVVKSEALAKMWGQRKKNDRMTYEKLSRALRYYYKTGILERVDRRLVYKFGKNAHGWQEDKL
Outline: as §1

ETV3 = molecular target: T12, ETV3 (Homo sapiens, UniProt P41162-2 1-143); settings: protein: recombinant; tags: N-terminal GST; dsDNA, one strand shown
T12 sequence: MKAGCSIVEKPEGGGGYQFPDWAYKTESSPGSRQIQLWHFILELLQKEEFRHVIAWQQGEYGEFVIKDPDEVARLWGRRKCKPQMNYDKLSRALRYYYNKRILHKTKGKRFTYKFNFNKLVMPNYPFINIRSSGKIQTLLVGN
Outline: as §1

ETV6 = ETV6 (Homo sapiens, UniProt P41212 1-452); settings: protein: recombinant; tags: N-terminal GST; dsDNA, one strand shown
Outline: as §1

Chain of ETV1 (P50549 whole entry): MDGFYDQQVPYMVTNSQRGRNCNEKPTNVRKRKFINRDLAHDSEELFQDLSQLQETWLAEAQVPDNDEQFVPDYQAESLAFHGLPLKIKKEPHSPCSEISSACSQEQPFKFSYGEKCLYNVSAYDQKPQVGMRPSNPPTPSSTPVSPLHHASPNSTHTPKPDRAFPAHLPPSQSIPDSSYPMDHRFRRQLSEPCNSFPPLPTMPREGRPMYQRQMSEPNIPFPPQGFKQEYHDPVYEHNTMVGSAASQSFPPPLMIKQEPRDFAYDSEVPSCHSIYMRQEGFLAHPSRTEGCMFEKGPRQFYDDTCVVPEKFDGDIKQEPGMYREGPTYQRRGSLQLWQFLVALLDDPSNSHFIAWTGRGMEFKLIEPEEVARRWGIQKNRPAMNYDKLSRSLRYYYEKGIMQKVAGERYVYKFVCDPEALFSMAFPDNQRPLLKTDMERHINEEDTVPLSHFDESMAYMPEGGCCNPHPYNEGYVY
Chain of ETV6 (P41212 whole entry): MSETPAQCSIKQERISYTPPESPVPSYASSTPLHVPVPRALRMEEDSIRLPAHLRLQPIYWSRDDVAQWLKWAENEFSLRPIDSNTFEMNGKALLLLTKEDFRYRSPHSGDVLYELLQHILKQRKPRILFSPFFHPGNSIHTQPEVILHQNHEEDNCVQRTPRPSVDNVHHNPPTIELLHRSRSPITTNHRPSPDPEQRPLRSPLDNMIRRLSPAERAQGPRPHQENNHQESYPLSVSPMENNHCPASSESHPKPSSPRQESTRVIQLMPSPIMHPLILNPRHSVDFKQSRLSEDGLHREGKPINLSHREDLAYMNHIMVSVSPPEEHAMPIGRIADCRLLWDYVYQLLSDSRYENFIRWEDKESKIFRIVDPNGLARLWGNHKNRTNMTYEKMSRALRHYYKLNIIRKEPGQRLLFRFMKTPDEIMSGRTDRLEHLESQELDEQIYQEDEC
Chain of ELF4 (Q99607 whole entry): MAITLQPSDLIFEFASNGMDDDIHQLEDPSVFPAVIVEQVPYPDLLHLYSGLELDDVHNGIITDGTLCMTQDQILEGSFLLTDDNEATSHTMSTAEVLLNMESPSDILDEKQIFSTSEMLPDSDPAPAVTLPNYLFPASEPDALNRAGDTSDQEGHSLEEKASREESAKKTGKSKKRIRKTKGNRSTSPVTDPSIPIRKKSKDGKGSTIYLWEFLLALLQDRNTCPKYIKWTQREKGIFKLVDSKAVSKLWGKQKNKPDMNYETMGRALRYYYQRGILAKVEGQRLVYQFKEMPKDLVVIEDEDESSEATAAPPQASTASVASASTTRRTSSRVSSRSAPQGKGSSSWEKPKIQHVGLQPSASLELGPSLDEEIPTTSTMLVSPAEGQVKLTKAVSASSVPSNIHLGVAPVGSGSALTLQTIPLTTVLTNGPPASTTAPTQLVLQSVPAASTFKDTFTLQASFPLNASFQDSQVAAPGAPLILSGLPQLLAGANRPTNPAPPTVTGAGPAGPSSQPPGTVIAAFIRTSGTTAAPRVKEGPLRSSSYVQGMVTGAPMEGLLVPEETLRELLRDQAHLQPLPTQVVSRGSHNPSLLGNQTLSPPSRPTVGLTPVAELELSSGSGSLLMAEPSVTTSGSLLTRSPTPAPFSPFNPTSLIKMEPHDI
Chain of CRX (O43186 whole entry): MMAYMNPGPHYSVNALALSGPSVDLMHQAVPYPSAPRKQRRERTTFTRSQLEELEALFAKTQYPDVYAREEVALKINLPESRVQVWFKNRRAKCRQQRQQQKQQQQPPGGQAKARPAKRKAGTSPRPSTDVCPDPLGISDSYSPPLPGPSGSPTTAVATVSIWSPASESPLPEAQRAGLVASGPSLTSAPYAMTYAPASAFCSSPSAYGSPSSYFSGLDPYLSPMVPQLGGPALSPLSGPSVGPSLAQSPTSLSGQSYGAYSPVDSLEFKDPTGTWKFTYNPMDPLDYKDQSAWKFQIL
Chain of ETV5 (P41161 whole entry): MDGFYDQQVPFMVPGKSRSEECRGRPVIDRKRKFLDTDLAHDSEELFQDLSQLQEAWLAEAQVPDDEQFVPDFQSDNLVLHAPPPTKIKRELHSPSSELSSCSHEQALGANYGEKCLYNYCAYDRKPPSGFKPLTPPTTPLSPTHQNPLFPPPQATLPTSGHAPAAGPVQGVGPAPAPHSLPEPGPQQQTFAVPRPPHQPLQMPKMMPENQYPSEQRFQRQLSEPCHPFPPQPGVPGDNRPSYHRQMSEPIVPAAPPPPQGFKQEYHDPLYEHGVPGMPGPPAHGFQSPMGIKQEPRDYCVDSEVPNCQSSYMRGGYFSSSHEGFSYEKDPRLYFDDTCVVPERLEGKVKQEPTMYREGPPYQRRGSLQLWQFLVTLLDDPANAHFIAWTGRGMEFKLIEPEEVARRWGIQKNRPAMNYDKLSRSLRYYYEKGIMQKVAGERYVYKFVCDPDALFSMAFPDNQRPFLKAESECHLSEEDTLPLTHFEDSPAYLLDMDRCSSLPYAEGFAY
Chain of HSF1 (Q00613 whole entry): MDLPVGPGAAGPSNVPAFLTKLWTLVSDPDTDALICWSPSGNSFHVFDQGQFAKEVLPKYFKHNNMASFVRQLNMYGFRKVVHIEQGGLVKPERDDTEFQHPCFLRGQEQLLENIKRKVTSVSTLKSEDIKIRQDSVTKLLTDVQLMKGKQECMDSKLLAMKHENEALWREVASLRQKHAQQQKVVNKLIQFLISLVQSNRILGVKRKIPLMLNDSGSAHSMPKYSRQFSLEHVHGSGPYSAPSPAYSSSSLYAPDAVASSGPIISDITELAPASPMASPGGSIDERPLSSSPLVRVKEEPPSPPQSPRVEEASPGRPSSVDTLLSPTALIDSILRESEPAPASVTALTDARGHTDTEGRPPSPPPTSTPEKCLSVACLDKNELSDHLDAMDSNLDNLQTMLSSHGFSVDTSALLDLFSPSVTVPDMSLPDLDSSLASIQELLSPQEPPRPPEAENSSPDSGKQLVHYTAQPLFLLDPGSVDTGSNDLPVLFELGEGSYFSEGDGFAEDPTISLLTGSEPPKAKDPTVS

Sequence: CTCCGA
- binding signal (FEV): 1.4 fold enrichment (6-mer frequency, TF over GST control)
- binding signal (ETV5): 1.3 fold enrichment (6-mer frequency, TF over GST control)
- binding signal (HSF1): 1.49 fold enrichment (6-mer frequency, TF over GST control)
- binding signal (SPIC): 1.51 fold enrichment (6-mer frequency, TF over GST control)
- binding signal (ELF4): 1.41 fold enrichment (6-mer frequency, TF over GST control)
- binding signal (ELK4): 1.36 fold enrichment (6-mer frequency, TF over GST control)
- binding signal (ETV2): 1.19 fold enrichment (6-mer frequency, TF over GST control)
- binding signal (ELF3): 1.2 fold enrichment (6-mer frequency, TF over GST control)
- binding signal (CRX): 1.3 fold enrichment (6-mer frequency, TF over GST control)
- binding signal (ETV1): 1.24 fold enrichment (6-mer frequency, TF over GST control)
- binding signal (ERF): 1.41 fold enrichment (6-mer frequency, TF over GST control)
- binding signal (ETV3L): 1.38 fold enrichment (6-mer frequency, TF over GST control)
- binding signal (ETS2): 1.35 fold enrichment (6-mer frequency, TF over GST control)
- binding signal (SPDEF): 1.36 fold enrichment (6-mer frequency, TF over GST control)
- binding signal (ETV7): 1.24 fold enrichment (6-mer frequency, TF over GST control)
- binding signal (ELF5): 1.23 fold enrichment (6-mer frequency, TF over GST control)
- binding signal (ETV3): 1.3 fold enrichment (6-mer frequency, TF over GST control)
- binding signal (ETV6): 1.33 fold enrichment (6-mer frequency, TF over GST control)

From paper PMC7862700, “An all-to-all approach to the identification of sequence-specific readers for epigenetic DNA modifications on cytosine”
